The text below walks through data of PubChem BioAssay (NCI).

“And” between values parts separate entries of the source, which are not always exact repeats. Equal entries are not always repeated. This is part of a sample that, as a whole, favours compounds with a hit. Of some 83,000 tested, about 20% had one in any assay.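 Single-dose data. Exposure time 48 hours. Values below 10 considered active.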 The source made the active and inactive calls.

Test systems include SK-MEL-2 melanoma; EKVX NSCLC; SN12C renal; UO-31 renal; TK-10 renal; ACHN renal; CAKI-1 renal; A498 renal; CCRF-CEM leukemia; MOLT-4 leukemia.
Holding throughout (test): NCI-60 one-dose screen, 48 h (100 = growth as untreated, 0 = no growth, -100 = all killed)
What all share (conditions): 10 µM unless noted

Turning to `Cc1cc(=NO)cc(C)n1O`, the growth is 113% (inactive) with SK-MEL-2 melanoma; 105% (inactive) with EKVX NSCLC; 100% (inactive) with SN12C renal; 101% (inactive) in the experiment on UO-31 renal; 84.7% (inactive) in the experiment on TK-10 renal; 117% (inactive) in the experiment with ACHN renal. Also, the growth in the experiment on CAKI-1 renal was 109% (inactive); with A498 renal, 93.9% (inactive); with CCRF-CEM leukemia, 80.9% (inactive); with MOLT-4 leukemia, 96.6% (inactive).

Consider `Nc1[nH][nH]c(=O)c1N=Nc1ccccc1`, for which the growth in the experiment with SK-MEL-2 melanoma is 122% (inactive) and 100% (inactive); with EKVX NSCLC, 85.3% (inactive) and 91.3% (inactive); in the experiment on SN12C renal it was 97.6% (inactive) and 106% (inactive); with UO-31 renal, 82.7% (inactive) and 85.1% (inactive); in the experiment on TK-10 renal it was 112% (inactive) and 109% (inactive); in the experiment with ACHN renal, 91.2% (inactive) and 104% (inactive). In addition, the growth in the experiment with CAKI-1 renal is 104% (inactive); with A498 renal, 86.8% (inactive) and 86.2% (inactive); in the experiment on CCRF-CEM leukemia, 108% (inactive); with MOLT-4 leukemia it was 121% (inactive) and 100% (inactive).

With `C/C(CC(C)C)=N/NC(N)=S`, the growth is 107% (inactive) with SK-MEL-2 melanoma; 59.6% (inactive) in the experiment on EKVX NSCLC; 87.2% (inactive) with SN12C renal; 62.1% (inactive) in the experiment with UO-31 renal; 105% (inactive) in the experiment on TK-10 renal; 98.3% (inactive) in the experiment with ACHN renal. The growth was 104% (inactive) in the experiment with CAKI-1 renal, 87.6% (inactive) with A498 renal, 43.8% (inactive) in the experiment on CCRF-CEM leukemia and 52.1% (inactive) in the experiment on MOLT-4 leukemia.

Consider `C/C=C/C(=O)OCCCCCCCCCCCC`, for which the growth with SK-MEL-2 melanoma is 94.3% (inactive); in the experiment on EKVX NSCLC it was 111% (inactive); in the experiment with SN12C renal it was 81.6% (inactive); in the experiment on UO-31 renal, 109% (inactive); in the experiment with TK-10 renal, 92.8% (inactive); in the experiment with ACHN renal, 103% (inactive). In addition, the growth with CAKI-1 renal was 101% (inactive); in the experiment on A498 renal, 103% (inactive); in the experiment with CCRF-CEM leukemia it was 117% (inactive); in the experiment on MOLT-4 leukemia it was 83.1% (inactive).

For the molecule `O=C1C2=C(Nc3cc(Cl)ccc3N2)OC1c1c[nH]c2ccc(COc3ccccc3)cc12` (stereo not given), the growth with SK-MEL-2 melanoma was 86.7% (inactive); in the experiment with EKVX NSCLC, 55% (inactive); in the experiment with SN12C renal it was 71.3% (inactive); in the experiment on UO-31 renal, 51.2% (inactive); in the experiment with TK-10 renal it was 71.6% (inactive); with ACHN renal, 60% (inactive). Further, the growth is 52.1% (inactive) in the experiment with CAKI-1 renal, 102% (inactive) in the experiment with A498 renal, 64.1% (inactive) in the experiment on CCRF-CEM leukemia and 77.3% (inactive) in the experiment with MOLT-4 leukemia.

As for `O=[N+]([O-])c1cccc2ccc(N/N=C/c3ccccc3O)nc12`, the growth was 149% (inactive) and 75% (inactive) with SK-MEL-2 melanoma; 78.8% (inactive) and 82.1% (inactive) in the experiment with EKVX NSCLC; 96.4% (inactive) and 98.5% (inactive) in the experiment on SN12C renal; 26.6% (inactive) and 64.3% (inactive) with UO-31 renal; 150% (inactive) and 120% (inactive) in the experiment with TK-10 renal; 68.4% (inactive) and 103% (inactive) with ACHN renal. Also, the growth with CAKI-1 renal is 80.3% (inactive); with A498 renal, 92.8% (inactive) and 95% (inactive); with CCRF-CEM leukemia it was 3.42% (active) and 86.9% (inactive); in the experiment on MOLT-4 leukemia, 16.6% (inactive) and 57% (inactive).

With `Cc1cc2nc3ccc(=[N+](C)C)cc-3sc2cc1N`, the growth with SK-MEL-2 melanoma was -33.5% (active) and 20.3% (inactive); with EKVX NSCLC, 38.7% (inactive) and 24.3% (inactive); in the experiment with SN12C renal it was -65.9% (active) and -66.4% (active); in the experiment on UO-31 renal, 8.95% (active) and 36.6% (inactive); in the experiment with TK-10 renal, -12.3% (active) and 14.7% (inactive); in the experiment with ACHN renal, -73.1% (active) and 9.45% (active). Besides, the growth in the experiment on CAKI-1 renal is 12% (inactive) and 27.6% (inactive); with A498 renal, 74.9% (inactive) and 65.4% (inactive); in the experiment on CCRF-CEM leukemia, -7.13% (active) and -12.1% (active); with MOLT-4 leukemia, -10.7% (active) and -19.8% (active).

Take `CN1C2C=CC(=O)C1C1C(=O)N(c3ccccc3)C(=O)C12` (stereo not given): the growth with SK-MEL-2 melanoma is 46.2% (inactive); with EKVX NSCLC it was 106% (inactive); in the experiment on SN12C renal, 60.2% (inactive); with UO-31 renal, 53.9% (inactive); in the experiment with TK-10 renal, 78.9% (inactive); in the experiment with ACHN renal, 63.9% (inactive). Further, the growth with CAKI-1 renal is 28% (inactive); in the experiment on A498 renal, 106% (inactive); in the experiment on CCRF-CEM leukemia, 50.5% (inactive); in the experiment with MOLT-4 leukemia it was 74.4% (inactive).

As to `O=c1[nH]c(=O)n(C2OC(CO)C(O)C2O)cc1I` (stereo not given), the growth with SK-MEL-2 melanoma is 124% (inactive); in the experiment on EKVX NSCLC, 100% (inactive) and 98.9% (inactive); in the experiment with SN12C renal, 94.8% (inactive) and 99% (inactive); with UO-31 renal, 77.7% (inactive) and 87.1% (inactive); with TK-10 renal it was 102% (inactive) and 125% (inactive); in the experiment with ACHN renal, 111% (inactive) and 117% (inactive). In addition, the growth with CAKI-1 renal is 95.9% (inactive) and 97.9% (inactive); in the experiment with A498 renal it was 97.5% (inactive) and 120% (inactive); in the experiment on CCRF-CEM leukemia it was 95.5% (inactive); in the experiment with MOLT-4 leukemia, 84.8% (inactive) and 111% (inactive).

`NC(=O)Cc1nc(O)cc(=O)[nH]1`: the growth in the experiment with SK-MEL-2 melanoma is 102% (inactive); with EKVX NSCLC, 103% (inactive); in the experiment with SN12C renal, 96.2% (inactive); in the experiment with UO-31 renal, 95.4% (inactive); in the experiment on TK-10 renal, 94% (inactive); with ACHN renal it was 107% (inactive). Moreover, the growth in the experiment on CAKI-1 renal was 99.2% (inactive); in the experiment with A498 renal, 85.6% (inactive); in the experiment on CCRF-CEM leukemia it was 88.3% (inactive); in the experiment with MOLT-4 leukemia, 95.6% (inactive).

For the molecule `CCOC(=O)c1csc(N)n1`, the growth in the experiment with SK-MEL-2 melanoma was 103% (inactive); in the experiment on EKVX NSCLC, 99.2% (inactive) and 99% (inactive); in the experiment with SN12C renal it was 100% (inactive) and 105% (inactive); with UO-31 renal it was 88.5% (inactive) and 91.9% (inactive); in the experiment with TK-10 renal it was 111% (inactive) and 97.3% (inactive); in the experiment with ACHN renal, 102% (inactive) and 104% (inactive). Besides, the growth with CAKI-1 renal was 66.6% (inactive); in the experiment on A498 renal, 93.5% (inactive); with CCRF-CEM leukemia it was 91% (inactive) and 98.5% (inactive); with MOLT-4 leukemia, 79.3% (inactive) and 106% (inactive).
